From PubChem BioAssay (Tox21)
Records with an inconclusive call do not appear. The source made the active and inactive calls. Unless noted, calls follow the shape of the dose curve; as a rule, active = well fitted curve in the direction sought with a large enough effect in the repeat runs; inconclusive = weak or mixed curves; inactive = no such curve, though single readings can be large; an effect the other way counts as inactive or inconclusive.

Columns and labels:
[1] = qHTS assay to identify small molecule agonists of the vitamin D receptor (VDR) signaling pathway - cell viability counter screen (AID 743224); also: series mostly up to about 63 µM; % is scaled to controls: 0 for no effect and ±100 for the full control effect; nearly all actives have a fitted effect of over 50% in size
How it was run: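 Compounds were pin-transferred onto VDR-bla cells plated 4 h earlier; following 16 h incubation at 37C, cell viability was quantified by CellTiter-Glo luminescence after 30 min at room temperature.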

[2] = qHTS assay to identify small molecule antagonists of the vitamin D receptor (VDR) signaling pathway - cell viability counter screen (AID 743225); also: % is scaled to controls: 0 for no effect and ±100 for the full control effect; nearly all actives have a fitted effect of over 50% in size
How it was run: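 VDR-bla HEK 293T cells, 4 h pre-incubation at 37C, then compound plus 1-alpha,25-dihydroxyvitamin D3 (3 nM final) for 16 h. After the beta-lactamase FRET read, CellTiter-Glo was added to the same wells; luminescence after 30 min at room temperature.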

[3] = qHTS assay to identify small molecule agonists of the NFkB signaling pathway - cell viability counter screen (AID 1159515; calls by dose curve; also: series mostly up to about 61 µM; % is scaled to controls: 0 for no effect and ±100 for the full control effect; nearly all actives have a fitted effect of over 55% in size)
How it was run: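 Parallel cytotoxicity counter screen in ME-180 cells carrying an NFkB-response-element beta-lactamase reporter, 2,000 cells/well. Compound exposure lasted 5 hr at 37 C, 5% CO2. Cell viability was quantified by CellTiter-Glo luminescence.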

[4] = qHTS assay to identify small molecule agonists of the endoplasmic reticulum stress response signaling pathway (AID 1159516; active = well fitted activation curve with a large enough effect in the signal ratio in the repeat runs, not every such curve was filed as active; the % refers to the signal ratio; also: % is scaled to controls: 0 for no effect and ±100 for the full control effect)
How it was run: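 Using a HeLa line with an ESRE-driven beta-lactamase gene, agonist activity was measured by FRET substrate fluorescence (460 and 530 nm emission) after cells were treated with compounds for 5 hr at 37 C and 5% CO2.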

[5] = qHTS assay to identify small molecule agonists of the endoplasmic reticulum stress response signaling pathway - cell viability counter screen (AID 1159517; calls by dose curve;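 also: HeLa cells carrying an ER stress response element beta-lactamase reporter; series mostly up to about 61 µM; % is scaled to controls: 0 for no effect and ±100 for the full control effect; nearly all actives have a fitted effect of over 50% in size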)
How it was run: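 After overnight attachment, ESRE-bla HeLa cells were treated with Tox21 library compounds for 5 hr. CellTiter-Glo luminescence, read 30 min post-addition at room temperature, reported viability.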

[6] = qHTS assay to identify small molecule antagonists of the retinoid-related orphan receptor gamma (ROR-gamma) signaling pathway - cell viability counter screen (AID 1159520); also: % is scaled to controls: 0 for no effect and ±100 for the full control effect; nearly all actives have a fitted effect of over 50% in size
How it was run: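 Cytotoxicity was read from cellular ATP (CellTiter-Glo luminescence) after 16 hr at 37 C with 1 uM doxycycline induction. The inducer was added 2 hr after compound transfer to Tet-on ROR gamma CHO cells.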

[7] = molecular target: Nuclear receptor ROR-gamma (Homo sapiens) (UniProt P51449); assay: qHTS assay to identify small molecule antagonists of the retinoid-related orphan receptor gamma (ROR-gamma) signaling pathway (AID 1159521)
How it was run: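 Tet-on RORγ CHO cells carrying a ROR response element–luciferase reporter were pretreated with compounds for 2 h, then induced with 1 uM (final) doxycycline hyclate for 16 h at 37 C. Antagonism was read as decreased ONE-Glo luminescence.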

[8] = qHTS assay to identify small molecule agonists of the AP-1 signaling pathway - cell viability counter screen (AID 1159525; calls by dose curve; also: nearly all actives have a fitted effect of over 55% in size)
How it was run: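 Intracellular ATP by Cell Titer Glo luminescence (30 min, RT) in the same ME-180 AP-1-bla wells after the 5 h compound exposure at 37 °C. Normalised to tetra n-octyl ammonium bromide and DMSO controls.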

[9] = qHTS assay to identify small molecule agonists of the AP-1 signaling pathway (AID 1159526; calls by dose curve; also: % is scaled to controls: 0 for no effect and ±100 for the full control effect)
[10] = molecular target: Retinoic acid receptor RXR-alpha (Homo sapiens) (UniProt P19793); assay: qHTS assay to identify small molecule agonists of the RXR signaling pathway (AID 1159527; calls by dose curve; also: % is scaled to controls: 0 for no effect and ±100 for the full control effect; nearly all actives have a fitted effect of over 35% in size)
How it was run: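 GeneBLAzer RXR-alpha-UAS-bla HEK 293T cells in medium with 2% charcoal-stripped FBS, pre-incubated 5 hr at 37 C, then exposed to compounds 16 hr. Beta-lactamase reporter read by FRET substrate, 2 hr room temperature, 460/530 nm emission.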

[11] = qHTS assay to identify small molecule agonists of the RXR signaling pathway - cell viability counter screen (AID 1159529)
How it was run: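 RXR-alpha-UAS-bla HEK 293T cells in medium with 2% charcoal-stripped FBS were preincubated 5 hr, then exposed to compounds for 16 hr at 37 C. Viability was read as CellTiter-Glo luminescence after 30 min at room temperature.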

[12] = qHTS assay to identify small molecule antagonists of the retinoid acid receptor (RAR) signaling pathway - cell viability counter screen (AID 1159551); also: % is scaled to controls: 0 for no effect and ±100 for the full control effect; nearly all actives have a fitted effect of over 35% in size
How it was run: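 ATP-based viability, C3RL4 cells, 6 h at 37 C with 1 uM final retinol co-added after compound; luminescence read 30 min post CellTiter-Glo, RT.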

[13] = qHTS assay to identify small molecule antagonists of the retinoic acid receptor (RAR) signaling pathway (AID 1159552)
How it was run: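 RARE-luc C3RL4 cells; cpds + 1 uM (final) retinol, 6 hr, 37 C/5% CO2; luciferase reagent, 30 min RT, luminescence readout. Inhibitors of retinol-driven signal scored.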

[14] = qHTS assay to identify small molecule agonists of the retinoic acid receptor (RAR) signaling pathway (AID 1159553); also: % is scaled to controls: 0 for no effect and ±100 for the full control effect
How it was run: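 Quantitative high-throughput format: the Tox21 10K library was tested on C3RL4 RARE-luciferase cells for 6 hr at 37 C and 5% CO2, with luminescence measured after a 30 min room-temperature reagent step.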

[15] = qHTS assay to identify small molecule antagonists of the estrogen related receptor (ERR) signaling pathway (AID 1224819)
How it was run: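 ERR reporter cell line (NTP) plated at 2,000 cells/well, settled 6 h at 37C/5% CO2, then exposed to LOPAC compounds for 18 h at 37C. One-Glo luciferase luminescence read after 30 min at room temperature.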

[16] = qHTS assay to identify small molecule agonists of the estrogen related receptor (ERR) signaling pathway (AID 1224820); also: % is scaled to controls: 0 for no effect and ±100 for the full control effect
How it was run: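 Luminescence readout (One-Glo, 30 min RT) from NTP-supplied ERR cell line exposed to compounds for 18 h at 37 C. Cells seeded 2,000 per well and pre-incubated 6 h before pin-tool compound transfer.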

[17] = system: estrogen-related receptor alpha (ERRalpha) with PGC-1alpha coactivator, human; assay: qHTS assay to identify small molecule antagonists of the estrogen related receptor signaling pathway with the pleiotropic PPARgamma coactivator (PGC) (AID 1224821; calls by dose curve)
How it was run: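 PGC/ERR reporter cells; 6 h pre-incubation 37 C/5% CO2; pin-tool compound in DMSO, 18 h 37 C; One-Glo added, 30 min RT; luminescence read. qHTS antagonist mode.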

[18] = qHTS assay to identify small molecule agonists of the estrogen related receptor signaling pathway with the pleiotropic PPARgamma coactivator (PGC) (AID 1224823); also: % is scaled to controls: 0 for no effect and ±100 for the full control effect
How it was run: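 Luminescence readout (One-Glo, 30 min RT) from PGC/ERR cell line treated 18 h at 37 C with pin-tool-delivered DMSO compound solutions; cells plated 6 h before dosing. Quantitative HTS format.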

[19] = qHTS assay to identify small molecule antagonists of the estrogen related receptor (ERR) signaling pathway from Tox21 library - cell viability counter screen (AID 1224834); also: % is scaled to controls: 0 for no effect and ±100 for the full control effect; nearly all actives have a fitted effect of over 30% in size
How it was run: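 Compounds in DMSO were pinned onto ERR cells that had been incubated for 6 h, and the plates were held at 37 C for 17.5 h. CellTiter-Fluor reagent was then added and fluorescence was measured after 30 min.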

[20] = molecular target: Luciferin 4-monooxygenase (Photinus pyralis) (UniProt P08659); assay: qHTS assay to identify small molecule inhibitors of firefly luciferase (AID 1224835); also: series mostly up to about 120 µM; % is scaled to controls: 0 for no effect and ±100 for the full control effect; nearly all actives have a fitted effect of over 25% in size
How it was run: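 Inhibition of purified Photinus luciferase is measured by luminescence. Substrate levels (D-luciferin, ATP) sit at their KM values. Each compound is tested in a concentration series.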

Luciferin 4-monooxygenase (Photinus pyralis), sequence (P08659 whole entry, looked up): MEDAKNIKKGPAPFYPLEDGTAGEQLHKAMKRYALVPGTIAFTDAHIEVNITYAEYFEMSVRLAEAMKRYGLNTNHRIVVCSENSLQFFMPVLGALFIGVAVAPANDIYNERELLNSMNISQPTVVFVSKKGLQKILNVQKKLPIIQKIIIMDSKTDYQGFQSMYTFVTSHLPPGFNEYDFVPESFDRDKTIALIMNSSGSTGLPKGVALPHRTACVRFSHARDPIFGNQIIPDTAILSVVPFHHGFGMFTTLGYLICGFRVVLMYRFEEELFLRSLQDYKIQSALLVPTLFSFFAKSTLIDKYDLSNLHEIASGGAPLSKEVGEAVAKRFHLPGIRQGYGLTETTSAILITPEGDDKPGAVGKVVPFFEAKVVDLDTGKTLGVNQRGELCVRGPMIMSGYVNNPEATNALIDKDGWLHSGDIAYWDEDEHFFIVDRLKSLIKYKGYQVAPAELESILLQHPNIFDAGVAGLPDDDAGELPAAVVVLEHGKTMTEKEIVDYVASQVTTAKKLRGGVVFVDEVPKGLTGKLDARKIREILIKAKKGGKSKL
Retinoic acid receptor RXR-alpha (Homo sapiens), sequence (P19793 whole entry, looked up): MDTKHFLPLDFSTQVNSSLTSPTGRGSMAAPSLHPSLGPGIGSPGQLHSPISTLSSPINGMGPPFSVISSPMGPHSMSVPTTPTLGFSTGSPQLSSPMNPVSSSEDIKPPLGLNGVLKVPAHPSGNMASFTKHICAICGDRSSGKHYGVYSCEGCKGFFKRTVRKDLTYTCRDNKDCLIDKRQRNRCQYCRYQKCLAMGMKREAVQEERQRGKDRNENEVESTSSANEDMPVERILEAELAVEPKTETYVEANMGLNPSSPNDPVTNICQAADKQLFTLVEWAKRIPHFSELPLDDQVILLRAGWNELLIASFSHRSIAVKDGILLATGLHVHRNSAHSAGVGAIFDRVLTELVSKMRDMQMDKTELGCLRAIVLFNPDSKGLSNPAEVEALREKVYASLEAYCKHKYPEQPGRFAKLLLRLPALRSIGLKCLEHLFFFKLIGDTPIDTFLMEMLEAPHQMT

N[C@@H]1CONC1=O
inactive: Potency [1] | Potency [2] | Potency [3] | outcome [4] | Potency [5] | Potency [6] | Potency [7] | Potency [8] | Potency [9] | Potency [10] | Potency [11] | Potency [12] | Potency [13] | Potency [14] | Potency [15] | outcome [16] | Potency [17] | outcome [18] | Potency [19] | Potency [20]

O=C(O)CP(=O)(O)O
inactive: Potency [2] | Potency [3] | outcome [4] | Potency [5] | Potency [6] | Potency [7] | Potency [8] | Potency [9] | Potency [10] | Potency [11] | Potency [12] | Potency [13] | Potency [14] | Potency [19] | Potency [20]

O=C(O)c1cn(-c2ccc(F)cc2)c2cc(N3CCNCC3)c(F)cc2c1=O
inactive: Potency [1] | Potency [2] | Potency [3] | outcome [4] | Potency [5] | Potency [6] | Potency [7] | Potency [8] | Potency [9] | Potency [10] | Potency [11] | Potency [12] | Potency [13] | Potency [14] | Potency [19]

CN1C(=O)c2ccc([N+](=O)[O-])cc2C1=O
inactive: Potency [1] | Potency [2] | Potency [3] | outcome [4] | Potency [5] | Potency [6] | Potency [8] | Potency [9] | Potency [10] | Potency [11] | Potency [13] | Potency [14] | Potency [19] | Potency [20]

CCCCCCCCCCCCCCCCCl
inactive: Potency [2] | Potency [3] | outcome [4] | Potency [5] | activity, negative = cytotoxicity [6] 5.98% [at 19 µM] | viability change, negative = cytotoxic [8] -12.8% [at 15.8 µM] | activation [9] -1.11% [at 15.8 µM] | activation [10] 0.473% [at 15.8 µM] | activity change, negative = cytotoxicity [11] 6.15% [at 15.8 µM] | activity change, negative = cytotoxicity [12] 4.57% [at 19 µM] | activity, negative = inhibition [13] -10.4% [at 19 µM] | Potency [14] | viability change, negative = cytotoxic [19] 1.81% [at 19 µM] | activity change, negative = inhibition [20] 0.302% [at 23.6 µM]

CC(N)=O
inactive: Potency [2] | Potency [3] | outcome [4] | Potency [5] | Potency [6] | Potency [7] | Potency [8] | Potency [9] | Potency [10] | Potency [11] | Potency [12] | Potency [13] | Potency [14] | Potency [19] | Potency [20]

c1ccc2c(c1)CCCC2C1=NCCN1 (centres undefined)
inactive: Potency [1] | Potency [2] | Potency [3] | outcome [4] | Potency [5] | Potency [6] | Potency [7] | Potency [8] | Potency [9] | Potency [10] | Potency [11] | Potency [12] | Potency [13] | Potency [14] | Potency [19] | Potency [20]
